# In the library only some 2.5% were active in any assay of this set; here they are far more common.
# MBD2 DNA inh: MBD2-methylated oligo binding inhibition | TR-FRET, MBD2 binding to methylated oligonucleotide | Q9UBB5 | AID 686964 | inhibition, % at 4.4 µM | 0.31% of 370,000 active; in the data active means inhibition above about 13%
# UHRF1 binding: blocks human UHRF1 binding to methylated DNA | UHRF1 binding to methylated oligo, TR-FRET | inhibition, % at 4.4 µM | 0.75% of 370,000 active | Q96T88 | AID 687016; in the data active means inhibition above about 21%;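 further: UHRF1 SRA domain binding a hemimethylated CpG hairpin DNA probe; 0% = median of test compound wells and 100% = reference inhibitor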
# Target sequence (Q96T88 whole entry, looked up, the tested form may be a part): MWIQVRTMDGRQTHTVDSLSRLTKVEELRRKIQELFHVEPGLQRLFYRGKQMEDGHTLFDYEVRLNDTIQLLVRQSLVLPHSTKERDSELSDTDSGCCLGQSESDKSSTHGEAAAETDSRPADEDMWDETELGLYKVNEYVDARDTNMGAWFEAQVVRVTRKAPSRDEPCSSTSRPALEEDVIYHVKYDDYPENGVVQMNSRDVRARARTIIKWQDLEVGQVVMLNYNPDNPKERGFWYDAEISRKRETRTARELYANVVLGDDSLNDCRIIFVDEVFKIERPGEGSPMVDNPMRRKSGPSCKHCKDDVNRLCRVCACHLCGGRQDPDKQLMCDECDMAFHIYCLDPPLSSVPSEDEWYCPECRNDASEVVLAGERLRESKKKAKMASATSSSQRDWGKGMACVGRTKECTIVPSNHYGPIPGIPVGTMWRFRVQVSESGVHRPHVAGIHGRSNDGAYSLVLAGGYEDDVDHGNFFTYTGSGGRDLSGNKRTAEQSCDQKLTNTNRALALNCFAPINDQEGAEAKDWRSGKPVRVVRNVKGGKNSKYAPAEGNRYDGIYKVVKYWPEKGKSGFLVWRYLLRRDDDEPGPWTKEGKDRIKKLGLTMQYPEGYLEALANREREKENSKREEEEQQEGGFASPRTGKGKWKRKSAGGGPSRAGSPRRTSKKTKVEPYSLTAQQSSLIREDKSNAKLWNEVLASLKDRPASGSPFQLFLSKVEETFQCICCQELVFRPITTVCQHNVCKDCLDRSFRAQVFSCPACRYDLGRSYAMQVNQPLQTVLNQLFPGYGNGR
# LEDGF integ inh: blocks HIV-1 LEDGF/p75-dependent DNA integration; TR-FRET IN-LEDGF/p75 DNA integration, Eu/Cy5; inhibition, % at 3.7 µM; 0.64% of 370,000 active; AID 743269;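 active means inhibition above the screen-wide mean plus 3 SD, cut at about 13% in these data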;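 further: signal is the Cy5 over europium emission ratio at 671 and 618 nm; 0% = plate median of compound wells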
# PRMT1 FP inh: blocks human protein arginine methyltransferase 1. AID 652257. 1.3% of 370,000 active. inhibition, % at 2.79 µM. Q99873. recombinant PRMT1, activity-based probe fluorescence polarization;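 active means inhibition above about 21% made by adding two undisclosed values, limit read from the data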
# * hit, by the source's call; ! = not confirmed by another sample.
SMILES,MBD2 DNA inh,UHRF1 binding,LEDGF integ inh,PRMT1 FP inh
C[C@H](CO)N1C[C@H](C)[C@H](CN(C)C(=O)C2CC2)OCc2cnnn2CCCC1=O,5,4,-7,-1
Cc1oc2c(O)c(O)ccc2c(=O)c1-c1cnn(-c2ccccc2)c1,2,5,0,26*
Cc1ccccc1NC(=O)Cc1nc(COC(=O)c2nccnc2N)cs1,0,-2,-1,0
Cc1ccc(NC(=O)CNc2ccc(N3CCOCC3)cc2)cc1S(=O)(=O)N(C)C,-2,0,-1,-5
Nc1nc(SCc2ccccc2)ns1,-5,3,-3,23*
CCOC(=O)C(NC(=O)CCl)(Nc1sc(C)c(CC)c1C#N)C(F)(F)F (stereo not given),0,18,2,22*
CCOC(=O)C1CCCN(C(=O)c2cc(-c3ccncc3)nc3ccccc23)C1 (stereo not given),-1,1,3,0
CS(=O)(=O)c1sc2nc(-c3cccs3)cc(-c3ccccc3)c2c1N,-1,-3,20*,65*
O=C1CC(Nc2ccccc2)C(=O)N1c1ccc(N2CCOCC2)cc1 (stereo not given),3,1,-1,2
CCCCCCCCSc1n[nH]c(N)n1,-4,-3,4,-1
Cc1ccc(S(=O)(=O)N(CC(=O)NCCC2=CCCCC2)Cc2ccccc2)cc1,6,28*,6,0
Cn1c(COc2ccccc2)nnc1SCC(=O)NC1CCCC1,7,-1,-5,0
CC(=O)Nc1ccc(NC(=O)COC(=O)CCNS(=O)(=O)c2c(Cl)cccc2Cl)cc1,4,1,-5,2
CCOC(=O)c1c(NC(=S)NC)sc2c1CC(C)(C)SC2,4,-5,3,24*
CCC(C)n1c(SC(C)C#N)nc2ccccc2c1=O (stereo not given),-1,28*,-1,-1
COC(=O)c1ccc2nc(-c3ccc(OC)c(OC)c3)c(Cc3ccccc3OC)n2c1,8,23*,-4,2
Nc1cc(-c2ccncc2)c[nH]c1=O,2,14,0,24*
O=C1Nc2ccccc2C1Cc1ccccc1 (stereo not given),-6,0,-1,0
CC1CCC(C(=O)NNC(=O)c2cc(-c3ccco3)[nH]n2)CC1 (stereo not given),-1,0,-7,9
O=C(CSC1CC(=O)N(CCc2ccccc2)C1=O)Nc1ccc(Br)cc1 (stereo not given),-6,3,-2,20
COc1ccc(-n2nnnc2C2c3ccccc3C(=O)N2C2CCN(Cc3ccccc3)CC2)cc1 (stereo not given),-2,-2,-2,-3
COc1cc(NC(=O)c2cc(C)on2)c(OC)cc1Cl,6,-4,-1,2
CC(NC(=O)Nc1cccc([N+](=O)[O-])c1)(C(F)(F)F)C(F)(F)F,-4,73*,1,-1
O=C(CCN1CCCCC1)c1ccc2c(c1)OCCO2,1,2,-7,24*
COC(=O)c1sc(S(=O)(=O)N2CCC(C)CC2)c(C(=O)OC)c1C,-3,24*,-4,0
SMILES,MBD2 DNA inh,UHRF1 binding,LEDGF integ inh,PRMT1 FP inh
Cc1c(C(=O)O)sc(S(=O)(=O)N2CCN(C(=O)Cc3ccccc3Cl)CC2)c1C(=O)O,4,3,-1,5
CC1(C(=O)NS(=O)(=O)c2cccc(F)c2)CCN1C(=O)CCC1CCCC1 (stereo not given),4,4,-1,-2
Cc1cn([C@H]2C[C@H](O)[C@@H](CNS(=O)(=O)c3ccc(NS(=O)(=O)N(C)C)cc3)O2)c(=O)[nH]c1=O,6,-1,1,3
COc1ccc(CC(=O)Oc2ccc(C)cc2Br)cc1OC,2,1,14*,-3
Cc1ccc(-c2n[nH]c(=S)c3ccccc23)cc1,6,40*,-4,4
CCOP(=O)(OCC)c1nc(-c2cccc3ccccc23)oc1NCc1ccc(OC)cc1,9,24*,6,-1
COc1ccc(C(C)(O)c2nc(-c3ccoc3)cs2)cc1 (stereo not given),-2,2,5,0
C#CCOCCOCCOCCNc1nc(N2CCN(C(=O)CCCCCCCCCCNC(=O)[C@H](CO)n3cc(CCCSC)nn3)CC2)nc(N2CCN(C(=O)CCCCCCCCCCNC(=O)[C@H](CCCCN)n3cc(CCO)nn3)CC2)n1,-6,25*,-2,0
CC(C)COC(=O)N(C)C[C@H]1OCc2cnnn2CCCC(=O)N([C@H](C)CO)C[C@@H]1C,-3,-1,-1,0
COc1ccccc1C(=O)Nc1ccccc1SC(=O)c1ccccc1OC,6,2,-7,52*
Cc1nc2sc(C(N)=O)c(N)c2c2c1CCCC2,-1,-3,-2,1
CCOC(=O)Cc1nn(C)c(=O)c2ccccc12,4,26*,0,5
CCC1Oc2ccc(C)cc2N(CC(=O)NC2CCCCC2)C1=O (stereo not given),-4,0,0,0
O=C1Nc2c(Cl)cc(Cl)cc2C12Nc1ccccc1S2 (stereo not given),0,-8,-1,23*
Cc1nc2c(=O)[nH]c(=S)[nH]c2[nH]c1=O,48*,85*,22*,24*
O=C(NCc1ccco1)c1cnn2c(C(F)(F)F)cc(-c3cccs3)nc12,-5,-3,3,23*
CC(C)(C)c1ccc(S(=O)(=O)N2CCCC(C(=O)NCc3ccco3)C2)cc1 (stereo not given),3,0,0,0
COc1ccc(S(=O)(=O)N2CCN(c3cnccn3)CC2)cc1OC,9,4,-1,21*
Cc1c(NC(=O)/C=C/c2cn(-c3ccccc3)nc2-c2ccc(F)cc2)c(=O)n(-c2ccccc2)n1C,-4,47*,4,-2
CCCc1nc2c(=O)n(C)c(=O)nc-2n(C)n1,22*,18,-18,4
COc1[nH]c(/N=C/c2ccccc2)c(C#N)c1C#N,-11,-6,2,59*
O=C1CC(NCc2ccc(F)cc2)C(=O)N1c1ccccc1 (stereo not given),2,2,-8,22*
COc1ccc(Cc2c(C(C)(C)C)nc3ccc(Cl)cn23)c(C)c1,-4,-1,-2,-4
CCSc1nccc(-c2nn(-c3ccc(C)cc3)ccc2=O)n1,3,5,3,1
COC(=O)[C@@]1(Cc2ccccc2)[C@H]2C(=O)N(C)C(=O)[C@H]2[C@H]2CN=C(SCC3CC3)N21,-1,1,-1,0
CCc1nnc2n1N=C(c1ccc(Cl)cc1)CS2,-4,-4,-2,0
CCOC(=O)N1CC(C)N(CC(O)CN2CCOCC2)CC1C (stereo not given),1,-1,-2,-1
NC1=NC2(CS1)CSC(N)=N2,-3,2,1,5
COc1cc(Cl)ccc1OCc1cc(C(=O)N2C[C@]3(C)C[C@H]2CC(C)(C)C3)no1,-1,-1,5,1
CCC1CCCCN1C(=S)NN=C(C)c1ccccn1 (stereo not given),0,-11,-5,24*

# Bioassay records (PubChem BioAssay)
